KKLEB tox: counter-screen for CF NF-kB inhibitors: cytotoxicity. KKLEB CF airway cells viability, ATPlite luminescence, overnight; stronger effect = lower value; cells stimulated with P. aeruginosa culture filtrate. activity change (cytotoxicity), % at 5 µM. AID 602141. 360,000 tested, 0.36% active;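 active = corrected activity change at or below -50% at 5 µM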
Peg3 prom inh: inhibitors of Peg3 promoter. HeLa PEG-Prom luciferase reporter, luminescence, overnight. 360,000 tested, 1.7% active. inhibition, % at 20 µM;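 active = inhibition of at least 50% at 20 µM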
HIF-2a inh: HIF-2a inhibition | inhibition, % at 18.8 µM | 786-0 RCC cells HIF-2a reporter, luciferase luminescence, overnight | 360,000 tested, 0.72% active;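 active = inhibition of the luminescence signal of 40% or more relative to plate controls, in a single-dose primary screen at 18.75 µM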
TROY signal inh: blocks TROY-dependent signaling in reporter cells. Q293 LMP1-TROYcd NF-kB luciferase reporter, 4 h. inhibition, % at 10 µM. 360,000 tested, 0.98% active;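 active = compounds whose plate-normalised and pattern-corrected inhibition of the luciferase reporter signal at the single screening dose is 50% or more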
CF NFkB block: cystic fibrosis NF-kB activation inhibition; KKLEB NF-kB-GFP reporter, PAF-induced, GFP fluorescence overnight; inhibition, % at 5 µM; 360,000 tested, 0.86% active; AID 588850;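 active = at least 50% inhibition at 5 µM, scaled per plate between neutral and stimulator controls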;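 note: PAF is a Pseudomonas aeruginosa culture filtrate used as stimulus; plate controls were PAF-stimulated DMSO wells for no effect and unstimulated DMSO wells for full effect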
TWEAK Fn14 block: TWEAK-Fn14 signaling inhibition | TWEAK-stimulated Fn14 reporter cells, luciferase luminescence, 8 h | inhibition, % at 10 µM | 360,000 tested, 2% active | AID 1159606; in the data active = inhibition above about 50%
Active calls of the source: *; . = no result given. Rows were chosen to be rich in hits. Some 4% of all compounds tested hit in one or more screens of this group.

SMILES | KKLEB tox | Peg3 prom inh | HIF-2a inh | TROY signal inh | CF NFkB block | TWEAK Fn14 block
COc1ccc(CCn2c(SCC(=O)Nc3cc(C)on3)nc3ccccc3c2=O)cc1OC | -79* | 23 | 5 | 3 | 64* | 9
O=C(c1ccccc1F)N1C(=O)c2cccc3cccc1c23 | 0 | 4 | 15 | 0 | -5 | -16
C=CCn1c(C)cc(C(=O)CSc2nc3ccccc3c(=O)[nH]2)c1C | 0 | -208 | -166 | -12 | -7 | 14
C=CCN(CC=C)c1cnn(-c2nc3ccccc3[nH]2)c(=O)c1Cl | -9 | -180 | -206 | 1 | 9 | 39
O=C1/C(=C/c2ccc(N3CCOCC3)o2)SC(=Nc2ccccc2)N1CCc1c[nH]c2ccccc12 | -51* | 102* | 93* | 17 | -21 | 90*
COc1cc2sc3ccc(-c4ccc(CN5CCOCC5)cc4)cc3c(=O)c2cc1OC | -20 | 99* | -184 | -19 | -233 | 2
O=C(OCn1ncc(Br)c(Br)c1=O)c1ccccc1Cl | -96* | 106* | 92* | 80* | 91* | 97*
COc1ccc(/C=C/CN2CCC(C(=O)NC(c3ccc(F)cc3)c3ccc4ccccc4n3)CC2)cc1 (stereo not given) | -18 | 102* | -25 | 23 | 10 | -12
S=C(NCCCN1CCOCC1)N1CCN(c2nc(-c3ccc(Cl)cc3)cs2)CC1 | -12 | 75* | 6 | 45 | 27 | 37
COc1ccc(Nc2nc3ccc(C)cc3cc2C#N)c(OC)c1 | 8 | 13 | -37 | -21 | -15 | 85*
CCc1ccc(/C=C2/SC(=S)N(CCCC(=O)Nc3cccc(C(=O)O)c3)C2=O)cc1 | -18 | -28 | 23 | -8 | 24 | -18
COc1cc([N+](=O)[O-])ccc1NC(=S)NNC(=O)c1ccc2c(c1)OCO2 | -20 | 4 | -25 | 23 | 26 | -26
Cc1ccc(-n2nnnc2C(Cl)(Cl)c2nnnn2-c2ccc(C)cc2)cc1 | -2 | 25 | 26 | 60* | -18 | -30
CC(C)(C)c1ccc(C(=O)NCCC(=O)Nc2ccc3c(c2)OCCO3)cc1 | 16 | -12 | -26 | 65* | -18 | 67*
COc1ccc(CCn2c(N)c(S(=O)(=O)c3cccs3)c3nc4ccccc4nc32)cc1OC | 2 | 10 | 2 | -2 | 6 | 1
O=C(CN1CCC(C(=O)c2ccc(Cl)cc2)CC1)Nc1ccc2c(c1)OCCO2 | 6 | 42 | 35 | 29 | -9 | 62*
O=C1NC(=O)C(Cc2ccccc2)(c2cccnc2)N1 (stereo not given) | -4 | 1 | 20 | -18 | -13 | 19
N#CC(=C=[N-])c1nc2ccccc2nc1-[n+]1cccc(NC(=O)c2ccccc2)c1 | 11 | -7 | 3 | -13 | -6 | 75*
COc1cccc2sc(=NC(=O)CS(=O)(=O)c3ccccc3)n(C)c12 | -4 | -163 | -230 | -42 | -19 | -38
Cc1cc(C)nc(SCc2cccc(C(=O)O)c2)n1 | 1 | -1 | 31 | -10 | 14 | 18
COc1cccc(/C=N/NC(=O)c2cc3cc([N+](=O)[O-])ccc3s2)c1O | -12 | 84* | 14 | 17 | -29 | -6
CN(C)c1ccc(-c2nc3cc(N)ccc3o2)cc1 | -60* | -27 | -54 | -29 | -10 | 74*
COC(=O)c1cnn(-c2cc(Oc3cccc(C)c3)ncn2)c1N | 2 | -110 | -61 | . | 1 | 91*
CCOC(=O)c1c(NC(=O)CSc2nc3ccc(OC)cc3[nH]2)sc2c1CC(C)(C)NC2(C)C | -6 | 91* | 9 | 14 | 7 | -35
CC1CCN(CCOCCOc2ccccc2-c2ccccc2)CC1 | 22 | 9 | 16 | 14 | -14 | -15
COc1cc2nc(Nc3ccc(C)c(C)c3)nc(N)c2cc1OC | -29 | 56* | -17 | -43 | -27 | -36
CCCN(CCC)c1nc(Cl)nc(NCc2ccco2)n1 | -16 | 10 | 26 | 7 | 11 | 75*
CCCc1c(C(=O)N/N=C(\C)c2ccccc2O)nnn1-c1nonc1N | -7 | 37 | 13 | 0 | -15 | -41
CCOc1cc(CNCCCN2CCOCC2)cc(Br)c1OCc1ccccc1Cl | -55* | 111* | 13 | 9 | 35 | -32
NC(=O)c1ccc(Nc2nc(C(N)COCc3ccccc3)cs2)cc1 (stereo not given) | -4 | 11 | -1 | 1 | 21 | 0
